Records with an inconclusive call do not appear. A call without a number means that no potency is given here. Calls of active or inactive are those of the source. The call rests on the fitted dose curve; in most records, active means well fitted inhibition curve with a large enough effect; inconclusive means small, poorly fitted or top-dose-only effect, or effect the other way; inactive means flat fitted curve, though single readings scatter.
molecular target: ATP-dependent 6-phosphofructokinase (Trypanosoma brucei brucei) (UniProt O15648); experiment: qHTS Validation Assay to Find Inhibitors of T. brucei phosphofructokinase (AID 485368); details: T. brucei PFK enzyme assay, qHTS 7-point titration; series mostly up to 57.5 µM
Source text: NIH Molecular Libraries Probe Production Network [MLPCN]
NIH Chemical Genomics Center [NCGC]
PI Name: Malcolm Walkinshaw, University of Edinburgh
Various species of the protozoan family Trypanosomatidae are responsible for a range of serious human diseases in tropical and subtropical areas of the world. […] Many of the disorders caused by trypanosomatids are fatal if left untreated, but most currently used drugs are inefficient and toxic.
Oxidative metabolism involving the mitochondrial tricarboxylic acid cycle and oxidative phosphorylation are repressed in these parasites, and recent RNA interference (RNAi) experiments have shown that even partial depletion of certain individual glycolytic enzymes can lead to the death of cultured parasites. One such glycolytic enzyme, phosphofructokinase (PFK), catalyzes the formation of fructose-1,6-bisphosphate (F1,6BP) and ADP from fructose-6-phosphate (F6P) and ATP, and in many metabolic circumstances makes an important contribution to the control of flux through the glycolytic pathway. As a specific glycolytic target, PFK is particularly attractive as it catalyzes the first irreversible step in glycolysis, and structural and kinetic studies have shown very substantial and essential differences from corresponding host enzymes, allowing for the discovery of parasite-selective inhibitors.
The goal of this screen is to find small-molecule inhibitors of T. brucei PFK using a biochemical assay that measures PFK activity as a function of ADP production. A luminescence-based assay for T. brucei PFK activity has been developed which uses luciferase to detect production of ADP. Traditional luciferase-based nucleotide detection reagents rely on ATP production as a direct substrate for the luciferase reaction; however, PFK catalyzes the transfer of a phosphate from ATP to F6P, resulting in the net depletion of ATP. To directly measure the ADP product of the PFK reaction, we used the ADP-Glo detection kit (Promega), which utilizes two separate reactions to 1) deplete all remaining uncatalyzed ATP and 2) convert all remaining ADP to ATP, which is then detected through a traditional luciferase-coupled reaction. Compounds were screened as a concentration-titration series that ranged from 57 uM to 0.7 nM.
NCGC Assay Protocol Summary:
Substrate buffer was dispensed into white, solid 1536-well plates at 3uL/well in 0.1M triethanolamine (TEA) buffer, pH 8.0, containing final concentrations of 5 mM MgCl2, 0.01% Tween20, 0.5 mM fructose-6-phosphate (F6P) and 0.1mM ATP. Then, 23 nL of compounds or DMSO were delivered to each well using a pin tool. One uL T. brucei PFK (0.1M TEA, 0.01% Tween20, 0.1% bovine serum albumin (BSA) and 1.25nM PFK, final concentrations) was then dispensed, and plates were incubated at room temperature for 45 min. The luminescent detection reagent, ADP-Glo (Promega), was then added in two steps: the first reagent, ADP-Glo (which converts remaining uncatalyzed ATP), was added at 2.5uL/well and incubated for ten minutes at room temperature, and the second component, Kinase Detection reagent (which converts ADP to ATP as a substrate for luciferase-based luminescence), was added immediately after at 5uL/well, followed by one final ten minute room temperature incubation. The plates were measured on a ViewLux plate reader for luminescent signal using a clear filter with a one second exposure. The %Activity was determined from the corrected luminescence values. As no specific T. brucei PFK inhibitors have been identified in the literature, 1x (1.25nM) and 0x PFK enzyme controls (untreated) were included to normalize %Activity of identified inhibitors; 0x enzyme values corresponded to 100%Activity (full inhibition), while 1x PFK enzyme values were used to normalize 0%Activity (no inhibition).
Concentration-response curves were fitted to the signals arising from the resulting luminescence. […]
Potency means the concentration at half of the fitted maximal effect.

Sequence of ATP-dependent 6-phosphofructokinase (Trypanosoma brucei brucei) (O15648 whole entry, looked up): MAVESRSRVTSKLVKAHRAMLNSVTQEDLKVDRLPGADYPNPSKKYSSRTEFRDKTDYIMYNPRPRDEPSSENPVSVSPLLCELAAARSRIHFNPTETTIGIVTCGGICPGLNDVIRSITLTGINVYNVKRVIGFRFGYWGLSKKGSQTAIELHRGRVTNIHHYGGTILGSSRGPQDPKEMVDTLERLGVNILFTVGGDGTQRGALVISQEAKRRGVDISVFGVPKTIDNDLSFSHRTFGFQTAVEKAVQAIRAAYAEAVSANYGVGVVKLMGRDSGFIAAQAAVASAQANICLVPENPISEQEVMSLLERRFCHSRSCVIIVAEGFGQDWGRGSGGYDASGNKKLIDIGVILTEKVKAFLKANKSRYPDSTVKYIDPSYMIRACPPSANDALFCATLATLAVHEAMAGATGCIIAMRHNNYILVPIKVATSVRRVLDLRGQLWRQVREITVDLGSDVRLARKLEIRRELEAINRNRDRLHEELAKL

| SMILES | Potency |
| --- | --- |
| CC(=O)O[C@H]1C[C@@H]2CC[C@@H]3[C@H](CC[C@@]4(C)[C@H]3C[C@H]([N+]3(C)CCCCC3)[C@@H]4OC(C)=O)[C@@]2(C)C[C@@H]1[N+]1(C)CCCCC1 | inactive |
| N[C@H](CO)C(=O)O | inactive |
| N[C@@H](Cc1cnc[nH]1)C(=O)O | inactive |
| CC(CCc1ccccc1)NCC(O)c1ccc(O)c(C(N)=O)c1 (stereo not given) | inactive |
| CCC(NC(C)C)C(O)c1ccc(O)c(O)c1 (stereo not given) | inactive |
| O=C(O)c1cc2cc(Cc3cccnc3)ccc2o1 | inactive |
| O=C1CCC(c2ccc(-n3ccnc3)cc2)=NN1 | inactive |
| C[C@]12CC[C@@H]3c4ccc(O)cc4CC[C@H]3[C@@H]1CC[C@@H]2O | inactive |
| CC1(C)CCC(NC(=O)[C@@H](N)CCC(=O)O)CC1 | inactive |
| CNCCC=C1c2ccccc2CCc2ccccc21 | inactive |
| Oc1ccc(O)cc1 | 10.7 µM (active) |
| COc1cc(NS(C)(=O)=O)ccc1Nc1c2ccccc2nc2ccccc12 | inactive |
| COC(=O)[C@H]1[C@H]2C[C@H]3c4[nH]c5ccccc5c4CCN3C[C@H]2CC[C@@H]1O | inactive |
| CC[C@H](C)C(=O)O[C@H]1CCC=C2C=C[C@H](C)[C@H](CC[C@@H]3C[C@@H](O)CC(=O)O3)[C@H]21 | inactive |
| C[N+]1(CCCCC[N+]2(C)CCCC2)CCCC1 | inactive |

Source: PubChem BioAssay (NCATS)
